Inconclusive results are not listed. Calls of active or inactive are those of the source. The calls were made as follows: active = hit-call score of the fitted dose curve at least 0.9, where 1 is the maximum; inconclusive = response in the unintended direction; inactive = score below 0.9.
test: ACEA_ER_AUC_viability: ACEA Biosciences xCELLigence Real-Time Cell Analysis on Estrogen Receptor Agonism for Viability (AID 2283782);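 also: hit means loss of impedance signal meaning reduced cell growth or viability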
In short: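 Viability endpoint: reduced impedance area under the curve relative to DMSO, recorded by real-time electrode sensing over ~80 h of continuous exposure. Duplicate plates of T47D in hormone-depleted medium; eight concentrations, 1:4 dilutions, 100 uM maximum.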

Row | Structure (SMILES) | outcome | AC50
1 | CCc1occc(=O)c1O | inactive | –
2 | CCCC1CCCC(=O)O1 (stereo unspecified) | inactive | –
3 | CCCCC/C=C\C/C=C\CCCCCCCC(=O)O | – | 81.4 µM (active)
4 | CC(C)C(=O)OCCc1ccccc1 | inactive | –
5 | O=C(O[C@@H]1Cc2c(O)cc(O)cc2O[C@@H]1c1cc(O)c(O)c(O)c1)c1cc(O)c(O)c(O)c1 | – | 61 µM (active)
6 | CCCc1ccc(O)c(OC)c1 | inactive | –

— PubChem BioAssay (EPA / NIEHS)
